Compound activity from PubChem.
dFosB act-1 – activators of delta FosB homodimer, primary screen, biochemical, fluorescence polarization, TAMRA-CDK5 oligo, single point; activation, % at 25 µM; purified delta FosB; percent of positive-control signal above neutral wells; Protein FosB (Mus musculus), P13346; 340,000 compounds, 0.99% hits;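 active = mean activation above about 17%, with every replicate also reaching it, limit read from the data, passing the limit was not always enough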
Target sequence (P13346 whole entry, looked up): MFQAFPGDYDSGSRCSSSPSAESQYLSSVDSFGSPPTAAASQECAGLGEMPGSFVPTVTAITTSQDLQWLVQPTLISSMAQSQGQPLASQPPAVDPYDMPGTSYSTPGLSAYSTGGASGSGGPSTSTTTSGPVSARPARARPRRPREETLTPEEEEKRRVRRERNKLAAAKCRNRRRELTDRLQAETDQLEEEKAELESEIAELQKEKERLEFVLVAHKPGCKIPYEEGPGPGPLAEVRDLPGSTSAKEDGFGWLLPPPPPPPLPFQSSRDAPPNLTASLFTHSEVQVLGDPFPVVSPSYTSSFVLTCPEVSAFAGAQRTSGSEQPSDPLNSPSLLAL
MEKK3 PB1 HTS – modulators of MEKK3-MEK5 PB1 binding, primary screen, biochemical, wildtype MEKK3, multiplex bead flow cytometry, Alexa488-MEK5. bead-based flow cytometry, Alexa488-MEK5 binding to MEKK3; actives lie on both sides; 0 = blocked by unlabeled MEK5, 100 = vehicle. binding response (% of control), % at 10 µM. 290,000 compounds, 1.4% hits. Mitogen-activated protein kinase kinase kinase 3 (Homo sapiens), Q99759. AID 1529, 2009;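 active = binding response more than 3 SD above or below the average of its plate-row segment, actives on both sides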;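 note: Alexa488 bead fluorescence after subtracting the streptavidin-only scavenger bead signal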
FID counter – compounds displacing fluorescent DNA intercalator, primary screen, artefact control for HCV NS3 helicase inhibitor project, biochemical, FID fluorescence; AID 1845, 2009; DNA fluorescent intercalator displacement; inhibition, % at 7.9 µM; 290,000 compounds, 0.17% hits; in the data active = inhibition above about 37%;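 note: 0% = vehicle and 100% = reference compound; higher means more ethidium bromide displaced from hairpin DNA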
MEKK2 WT-MEK5 – modulators of MEK5 binding to wildtype MEKK2, primary screen, biochemical, multiplex bead flow cytometry, Alexa488-MEK5; binding response (% of control), % at 10 µM; Alexa488-MEK5 binding to MEKK2 WT; actives lie on both sides; AID 1531, 2009; 290,000 compounds, 1.1% hits; Mitogen-activated protein kinase kinase kinase 2 (Homo sapiens), Q9Y2U5; in the data active = binding response below about 67% or above about 130%
MEKK2 mut-MEK5 – MEK5 binding signal on mutant MEKK2 PB1, primary screen, biochemical, multiplex bead flow cytometry, Alexa488-MEK5; AID 1530, 2009; Alexa488-MEK5 binding to MEKK2 mutant; 290,000 compounds, 0.35% hits; percent response, % at 10 µM; in the data active = percent response above about 24%, passing the limit was not always enough
dFosB act-2 – activators of mouse delta FosB DNA binding, confirmation, biochemical, fluorescence polarization, TAMRA-CDK5 oligo, cherry-picked samples; shares compounds with dFosB act-1; purified delta FosB; normalised: neutral wells 0, positive control 100; activation, % at 24.9 µM; 2,400 tested, under 10 active; AID 588690, 2011;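 active = highest replicate activation at or above 34% and every replicate reaching that threshold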;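 note: higher polarization means more probe DNA bound by delta FosB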
Numbers without * were called inactive; . = not tested or not shown. Shown are actives, neighbours in structure and some others; about 2.9% of the full set was active somewhere.

SMILES	dFosB act-1	MEKK3 PB1 HTS	FID counter	MEKK2 WT-MEK5	MEKK2 mut-MEK5	dFosB act-2
COc1cccc(NC(=O)Nc2nc(-c3ccc(OC)c(OC)c3)cs2)c1	-0.4	104.0	-13.9	100.0	8.0	.
O=C(COC(=O)Cc1c(Cl)cccc1Cl)NCC1CCCO1 (configuration not stated)	9.8	100.0	-2.6	94.0	-6.0	.
O=C(NCc1nc(-c2ccc(C(F)(F)F)cc2)no1)Nc1ccc(OC(F)(F)F)cc1	23.5*	101.0	1.4	113.0	2.0	2.7
NS(=O)(=O)c1ccc(-c2ccc(/C=C3\C(=O)Nc4ccccc43)o2)cc1	.	98.0	-1.7	122.0	-1.0	.
CC[C@]1(O)CC2CN(CCc3c([nH]c4ccccc34)[C@@](C(=O)OC)(c3cc4c(cc3OC)N(C)[C@H]3[C@@](O)(C(N)=O)[C@H](O)[C@]5(CC)C=CCN6CC[C@]43[C@@H]65)C2)C1 (some centres not stated)	.	108.0	.	123.0	7.0	.
O=C(/C=C\c1ccco1)Nc1nc(-c2ccccc2)cs1	5.3	118.0	-2.4	102.0	0.0	.
C=C1[C@@H](O)[C@H](Cc2ccccc2)N(Cc2ccccc2Br)S1(=O)=O	4.4	.	.	.	.	.
COc1cc(OC)cc(C(=O)N2CCN(C(=O)c3cccs3)CC2)c1	-0.9	99.0	-21.9	96.0	1.0	.
O=C(Cn1ncn2c(cc3ccccc32)c1=O)NCCCc1ccccc1	47.5*	98.0	-19.1	99.0	2.0	0.5
COc1ccc(CCN2CC34C=CC(O3)C(C(=O)NCc3ccccc3Cl)C4C2=O)cc1OC (configuration not stated)	-6.6	103.0	-34.4	99.0	1.0	.
S=C(N/N=C/c1ccccc1Cl)Nc1cccc(Cl)c1Cl	36.5*	100.0	1.6	90.0	5.0	3.3
C#CCOCCOCCOCCNc1nc(N2CCOCC2)nc(N2CCN(C(=O)[C@H]([C@@H](C)CC)n3cc([C@@H](N)Cc4ccc(O)cc4)nn3)CC2)n1	-3.8	104.0	15.1	114.0	5.0	.
O=C(CN1CCN(Cc2ccccc2)CC1)NNC(=O)c1ccccc1	1.8	.	.	.	.	.
COc1cccc(C2CC(c3ccccc3)=NN2S(=O)(=O)c2ccc(C)cc2)c1OC (configuration not stated)	38.9*	.	-19.6	.	.	0.8
Cc1ccccc1NC(=O)C1CCN(c2cc(-c3ccccc3)nc3ncnn23)CC1	24.3*	86.0	-8.4	109.0	3.0	-4.6
COC(=O)c1c(C)oc(C)c1S(=O)(=O)NC(C)(C)C	7.1	95.0	-6.4	97.0	0.0	.
CC(C)N1CCC(=NNC(=O)c2cccs2)CC1	-2.8	105.0	-10.6	112.0	7.0	.
COc1ccc(NC(=O)NCc2ccc(Cl)cc2)cc1	-13.7	104.0	-9.4	107.0	4.0	.
O=C(Nc1ccc(Cl)cc1)c1ccc(OC2CSC2)cc1	20.8*	86.0	14.4	93.0	-2.0	5.5
O=C1C[C@H]2CCCCC(=O)N3CC[C@@H](C1)[C@@H]23	-3.1	.	.	.	.	.
COc1cc2c(cc1OC)-c1cc3ccc(OC)c(OC)c3c[n+]1CC2	28.1*	.	.	.	.	-3.0
CCN(CC)CC(=O)N1c2ccccc2Sc2ccccc21	-1.0	103.0	-1.1	103.0	3.0	.
Cc1ccc(S(=O)(=O)Nc2ccc(-n3c(C)nc4ccccc4c3=O)cc2)cc1	-14.0	.	.	.	.	.
Cc1cccc(C)c1NC(=O)C1(N2CCN(C(=O)c3ccco3)CC2)CCCCC1	-9.4	91.0	-27.7	95.0	-1.0	.
Cc1ccc(NC(=O)Cn2c(=O)n(CCCCC(=O)NCc3ccco3)c(=O)c3ccccc32)cc1	30.6*	103.0	-31.2	101.0	12.0	4.0
SMILES	dFosB act-1	MEKK3 PB1 HTS	FID counter	MEKK2 WT-MEK5	MEKK2 mut-MEK5	dFosB act-2
CCOc1ccccc1CNCCOC	2.0	99.0	3.1	101.0	0.0	.
CN(c1ccccc1)S(=O)(=O)c1nnc(NC(=O)COc2ccccc2F)s1	33.4*	101.0	-34.2	94.0	1.0	8.1
Nc1nc(Nc2ccccc2F)nc(NCc2ccco2)c1[N+](=O)[O-]	4.4	96.0	-8.9	93.0	-6.0	.
COc1cc2c(cc1OC)C(C)N(C(=O)c1cc3c(=O)oc4ccc(C)cc4c3s1)CC2 (configuration not stated)	41.0*	109.0	-9.4	95.0	-3.0	4.5
COc1ccc([N+](=O)[O-])cc1NC(=O)COC(=O)c1ccc(O)cc1	52.7*	97.0	6.3	97.0	-4.0	6.0
Cc1c(C(=O)NCC2CCCO2)cccc1[N+](=O)[O-] (configuration not stated)	-7.4	122.0	-1.2	105.0	0.0	.
O=C(c1cc(-c2cccc(Cl)c2)on1)N1CCN(c2ccc(F)cc2)CC1	21.0*	104.0	-10.2	101.0	0.0	-5.0
O=C(c1ccc(OC2CCN(Cc3ccccn3)CC2)cc1)N1CCC[C@H]1CO	-4.4	103.0	-6.1	111.0	9.0	.
Cc1ccc(OCC(O)CNC2CCCC2)c(C)c1 (configuration not stated)	-0.3	103.0	5.9	109.0	2.0	.
CCC1(c2ccccc2)SC(N)=NC1=O (configuration not stated)	-2.5	.	.	.	.	.
Nc1nonc1-n1nnc(C(=O)N/N=C/c2ccc(Br)cc2)c1-c1ccc2c(c1)OCO2	20.8*	106.0	-17.9	97.0	2.0	3.5
CCN(C(=O)COC(=O)CCc1ccccc1OC)c1c(N)n(Cc2ccccc2)c(=O)[nH]c1=O	27.7*	.	.	.	.	2.0
CCn1cc(C(=O)NP(=O)(Nc2ccc(C)cc2)Nc2ccc(C)cc2)c2ccccc21	35.6*	93.0	-9.0	89.0	-5.0	-3.6
Nc1nc(CSC(=S)N2CCN(c3ccccc3)CC2)nc(Nc2ccc(F)cc2)n1	47.3*	110.0	-3.5	104.0	-2.0	5.3
COc1ccc(Cl)cc1C(=O)NNC(=O)c1cc2ccccc2o1	34.8*	.	.	.	.	0.7
O=C(O)c1c(-c2ccccc2)c(-c2ccccc2)nc2ccccc12	6.1	108.0	-3.7	104.0	3.0	.
C/C(=N/NC(=O)CSCc1ccc(Cl)cc1)c1cccc(NC(=O)c2ccccc2)c1	38.5*	106.0	0.8	102.0	1.0	2.1
O=C(CC(c1ccccc1)c1ccccc1O)N1CCCCC1 (configuration not stated)	-10.2	101.0	-25.4	97.0	-2.0	.
CCOC(=O)CCC(NC(=O)CCC(=O)NC(CCC(=O)OCC)C(=O)OCC)C(=O)OCC (configuration not stated)	4.3	99.0	-22.1	96.0	0.0	.
